Data taken from the supplement of paper PMC6897291.
Structures can show the parent of a compound that is named as a salt.

What was measured:
RIVA [1] = test: growth inhibition by drug plus 177Lu-lilotomab satetraxetan (1 - RLU/untreated control) (fraction); higher = stronger inhibition; details: 177Lu-lilotomab satetraxetan 0.5 ug/ml
Outline: (§1)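 Plates pre-printed with the Selleck Cambridge Cancer Compound library at 10/100 nM (RIVA) or 10/1,000 nM (U-2932) received 3,000 cells/well. These cells had been washed after 18 h untreated or with a radiolabelled anti-CD37 antibody conjugate (~600 MBq/mg; 0.5 µg/ml RIVA, 1 µg/ml U-2932). Growth inhibition was obtained from RealTime-Glo luminescence in relation to untreated no-drug wells. Each daily read from day 3, taken after 1 h at 37°C, was converted as 1 − RLU/mean of 48 such wells per plate.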

U-2932 [2] = test: growth inhibition by drug alone (1 - RLU/untreated control) (fraction); higher = stronger inhibition; details: 177Lu-lilotomab satetraxetan 0 ug/ml
Outline: as §1

RIVA [3] = test: as above; details: 177Lu-lilotomab satetraxetan 0 ug/ml
Outline: as §1

U-2932 [4] = test: growth inhibition by drug plus 177Lu-lilotomab satetraxetan (1 - RLU/untreated control) (fraction); higher = stronger inhibition; details: 177Lu-lilotomab satetraxetan 1 ug/ml
Outline: as §1

Compound	growth inhibition by drug plus 177Lu-lilotomab satetraxetan (RIVA [1]; 100 nM, time (day): 5)	growth inhibition by drug plus 177Lu-lilotomab satetraxetan (RIVA [1]; 100 nM, time (day): 6)	growth inhibition by drug alone (U-2932 [2]; 10 nM, time (day): 3)	growth inhibition by drug alone (U-2932 [2]; 10 nM, time (day): 4)	growth inhibition by drug alone (U-2932 [2]; 10 nM, time (day): 5)	growth inhibition by drug alone (U-2932 [2]; 10 nM, time (day): 6)	growth inhibition by drug alone (U-2932 [2]; 1000 nM, time (day): 3)	growth inhibition by drug alone (U-2932 [2]; 1000 nM, time (day): 4)	growth inhibition by drug alone (U-2932 [2]; 1000 nM, time (day): 5)	growth inhibition by drug alone (U-2932 [2]; 1000 nM, time (day): 6)	growth inhibition by drug alone (RIVA [3]; 10 nM, time (day): 3)	growth inhibition by drug alone (RIVA [3]; 10 nM, time (day): 4)	growth inhibition by drug alone (RIVA [3]; 10 nM, time (day): 5)	growth inhibition by drug alone (RIVA [3]; 10 nM, time (day): 6)	growth inhibition by drug alone (RIVA [3]; 100 nM, time (day): 3)	growth inhibition by drug alone (RIVA [3]; 100 nM, time (day): 4)	growth inhibition by drug alone (RIVA [3]; 100 nM, time (day): 5)	growth inhibition by drug alone (RIVA [3]; 100 nM, time (day): 6)	growth inhibition by drug plus 177Lu-lilotomab satetraxetan (U-2932 [4]; 10 nM, time (day): 3)	growth inhibition by drug plus 177Lu-lilotomab satetraxetan (U-2932 [4]; 10 nM, time (day): 4)	growth inhibition by drug plus 177Lu-lilotomab satetraxetan (U-2932 [4]; 10 nM, time (day): 5)	growth inhibition by drug plus 177Lu-lilotomab satetraxetan (U-2932 [4]; 10 nM, time (day): 6)	growth inhibition by drug plus 177Lu-lilotomab satetraxetan (U-2932 [4]; 1000 nM, time (day): 3)	growth inhibition by drug plus 177Lu-lilotomab satetraxetan (U-2932 [4]; 1000 nM, time (day): 4)	growth inhibition by drug plus 177Lu-lilotomab satetraxetan (U-2932 [4]; 1000 nM, time (day): 5)	growth inhibition by drug plus 177Lu-lilotomab satetraxetan (U-2932 [4]; 1000 nM, time (day): 6)	growth inhibition by drug plus 177Lu-lilotomab satetraxetan (RIVA [1]; 10 nM, time (day): 3)	growth inhibition by drug plus 177Lu-lilotomab satetraxetan (RIVA [1]; 10 nM, time (day): 4)	growth inhibition by drug plus 177Lu-lilotomab satetraxetan (RIVA [1]; 10 nM, time (day): 5)	growth inhibition by drug plus 177Lu-lilotomab satetraxetan (RIVA [1]; 10 nM, time (day): 6)	growth inhibition by drug plus 177Lu-lilotomab satetraxetan (RIVA [1]; 100 nM, time (day): 3)	growth inhibition by drug plus 177Lu-lilotomab satetraxetan (RIVA [1]; 100 nM, time (day): 4)
CC(=O)[C@]1(O)Cc2c(O)c3c(c(O)c2[C@@H](O[C@H]2C[C@H](N)[C@H](O)[C@H](C)O2)C1)C(=O)c1ccccc1C3=O [Idarubicin HCl]	0.913	0.939	–	–	–	–	–	–	–	–	–	–	–	–	–	–	–	–	–	–	–	–	–	–	–	–	–	–	–	–	–	–
COc1cccc2c1C(=O)c1c(O)c3c(c(O)c1C2=O)C[C@@](O)(C(C)=O)C[C@@H]3O[C@H]1C[C@H](N)[C@H](O)[C@H](C)O1 [Daunorubicin HCl (Daunomycin HCl)]	0.94	0.96	0.144	0.147	0.0841	0.0306	0.971	0.975	0.98	0.983	0.109	0.134	0.15	0.0495	0.569	0.743	0.857	0.915	0.21	0.265	0.341	0.415	0.978	0.982	0.984	0.987	0.833	0.844	0.868	0.902	0.87	0.915
Nc1nc(OCc2cc(Br)cs2)c2[nH]cnc2n1 [Lomeguatrib]	–	–	-0.115	-0.036	-0.163	-0.244	-0.0214	-0.011	-0.105	-0.195	-0.0122	-0.0435	-0.118	-0.367	-0.0285	-0.0397	-0.0789	-0.154	0.00798	0.0431	0.0314	0.114	-0.0706	0.00418	0.025	0.00957	–	–	–	–	–	–
COc1cc(Nc2ncc(F)c(Nc3ccc4c(n3)NC(=O)C(C)(C)O4)n2)cc(OC)c1OC [R406(free base)]	0.581	0.575	0.0274	-0.00454	-0.0695	-0.162	0.0655	0.0291	-0.0439	0.00754	0.0167	-0.0293	-0.017	-0.0464	-0.368	-0.333	-0.353	-0.462	-0.0151	0.0369	0.0816	0.0813	0.069	0.0868	0.096	0.227	0.577	0.592	0.602	0.605	0.471	0.564
Oc1ccc(Nc2nc(-c3ccc(Cl)cc3)cs2)cc1	–	–	0.0714	0.0415	-0.0308	-0.079	0.00763	0.0746	-0.00976	-0.13	-0.021	-0.0647	-0.176	-0.522	-0.28	-0.263	-0.403	-0.57	-0.0159	0.00418	0.0159	-0.00943	0.0757	0.243	0.237	0.277	–	–	–	–	–	–
COc1ccc(-c2ccc3c(N4CCOCC4)nc(N4C[C@@H](C)O[C@@H](C)C4)nc3n2)cc1CO	–	–	0.119	0.133	0.0721	0.0015	0.602	0.481	0.389	0.407	0.0903	0.0995	0.0433	-0.131	0.104	0.122	0.0472	-0.0784	0.0319	0.069	0.0942	0.161	0.496	0.409	0.361	0.434	–	–	–	–	–	–
CO[C@H]1C[C@@H]2CC[C@@H](C)[C@@](O)(O2)C(=O)C(=O)N2CCCC[C@H]2C(=O)O[C@H]([C@H](C)C[C@@H]2CC[C@@H](O)[C@H](OC)C2)CC(=O)[C@H](C)/C=C(\C)[C@@H](O)[C@@H](OC)C(=O)[C@H](C)C[C@H](C)/C=C/C=C/C=C/1C [Rapamycin (Sirolimus)]	–	–	0.724	0.686	0.609	0.544	0.737	0.722	0.658	0.599	0.777	0.792	0.785	0.748	0.8	0.833	0.827	0.803	0.692	0.666	0.631	0.623	0.703	0.69	0.662	0.657	–	–	–	–	–	–
OCCn1cc(-c2ccc3c(c2)CC/C3=N\O)c(-c2ccncc2)n1	0.585	0.602	-0.0296	-0.0312	-0.153	-0.152	-0.112	-0.139	-0.146	-0.12	-0.166	-0.13	-0.183	-0.335	-0.39	-0.208	-0.171	-0.236	-0.00182	0.0536	0.0736	0.0788	-0.118	-0.0611	-0.0101	0.0758	0.513	0.569	0.578	0.59	0.436	0.551
CNC(=O)[C@@H](NC(=O)[C@H](CC(C)C)[C@H](O)C(=O)NO)C(C)(C)C [Marimastat]	–	–	-0.0984	-0.0992	-0.103	-0.269	-0.124	-0.117	-0.167	-0.336	-0.274	-0.343	-0.475	-0.556	-0.508	-0.486	-0.476	-0.599	-0.127	-0.0607	0.00218	0.096	-0.0404	-0.014	0.0136	0.157	–	–	–	–	–	–
CC(C)(C)c1cc(NC(=O)Nc2ccc(-c3cn4c(n3)sc3cc(OCCN5CCOCC5)ccc34)cc2)no1 [Quizartinib (AC220)]	0.377	0.391	0.0329	-0.0112	-0.0203	0.0321	-0.0933	-0.0955	-0.0983	0.0473	-0.0494	-0.0577	-0.051	-0.0533	-0.339	-0.307	-0.369	-0.46	0.0106	0.0631	0.109	0.208	-0.105	-0.0657	-0.0306	0.182	0.463	0.533	0.557	0.567	0.27	0.368
